Source: PubChem BioAssay (EPA / NIEHS)
Results filed as inconclusive are left out. Active and inactive are the calls of the source. Rule for the calls: active = hit-call score of the fitted dose curve at least 0.9, where 1 is the maximum; inconclusive = response in the unintended direction; inactive = score below 0.9.

Tests used:
[1] = target: human Peroxisome Proliferator-activated Receptor delta (PPARd), PPARD (gene 5467) (UniProt Q03181); assay: ATG_PPARd_TRANS: Attagene TRANS-FACTORIAL HepG2 Assay for human Peroxisome Proliferator-activated Receptor delta (PPARd) (AID 2283002)
In short: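 Read-out is induced reporter mRNA, quantified by RT-PCR with fluorescent labelling and capillary electrophoresis after 24 h dosing. Cells are HepG2 transiently carrying multiple GAL4-UAS reporter units driven by exogenous NR-GAL4 chimeras; DMSO serves as baseline.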

[2] = target: Retinoic acid receptor alpha (Homo sapiens) (UniProt P10276); assay: ATG_RARa_TRANS: Attagene TRANS-FACTORIAL HepG2 Assay for human Retinoic Acid Receptor alpha (RARa) (AID 2283005)
In short: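 Reporter transcripts, measured by RT-PCR with fluorescent labeling and capillary electrophoresis after 24 h dosing, reflect activity of an exogenous human RARa–GAL4 fusion in transiently transfected HepG2. Fitted for increase relative to DMSO.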

[3] = target: human Retinoic Acid Receptor gamma (RARg), RARG (gene 5916) (UniProt P13631); assay: ATG_RARg_TRANS: Attagene TRANS-FACTORIAL HepG2 Assay for human Retinoic Acid Receptor gamma (RARg) (AID 2283009)
In short: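 HepG2, RARg-GAL4 TRANS system, 24 h exposure; reporter mRNA by RT-PCR + CE fluorescence; increase over DMSO.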

[4] = target: human RAR-related Orphan Receptor beta (RORb), RORB (gene 6096) (UniProt Q92753); assay: ATG_RORb_TRANS: Attagene TRANS-FACTORIAL HepG2 Assay for human RAR-related Orphan Receptor beta (RORb) (AID 2283010)
In short: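 In this TRANS-format test, human HepG2 cells express chimeric NR-Gal4 fusion proteins driving GAL4-UAS reporters. After 24 h dosing, reporter transcripts are measured by fluorescent RT-PCR/capillary electrophoresis, with DMSO as negative control.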

[5] = target: human RAR-related Orphan Receptor gamma (RORg), RORC (gene 6097) (UniProt P51449); assay: ATG_RORg_TRANS: Attagene TRANS-FACTORIAL HepG2 Assay for human RAR-related Orphan Receptor gamma (RORg) (AID 2283011)
In short: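 Reporter transcripts from a transfected RORg-GAL4 chimera in HepG2 cells were quantified 24 h after dosing by RT-PCR, 6-FAM labelling, HpaI digestion and capillary electrophoresis; increases over DMSO baseline were fitted.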

[6] = target: human Retinoid X Receptor beta (RXRb), RXRB (gene 6257) (UniProt P28702); assay: ATG_RXRb_TRANS: Attagene TRANS-FACTORIAL HepG2 Assay for human Retinoid X Receptor beta (RXRb) (AID 2283013)
In short: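 Multiplexed TRANS reporter assay in HepG2; 24 h dosing; reporter mRNA by RT-PCR/CE fluorescence; gain-of-signal relative to DMSO.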

[7] = target: human Thyroid Receptor alpha (THRa1), THRA (gene 7067) (UniProt P10827); assay: ATG_THRa1_TRANS: Attagene TRANS-FACTORIAL HepG2 Assay for human Thyroid Receptor alpha (THRa1) (AID 2283014)
In short: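 Transcripts from GAL4-UAS-driven reporters, measured after 24 h compound exposure by RT-PCR plus capillary electrophoresis of 6-FAM-labeled fragments, were fitted for gain of signal relative to DMSO. Cells: transiently transfected HepG2 expressing NR-Gal4 chimeras.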

[8] = target: Peroxisome proliferator-activated receptor gamma (Homo sapiens) (UniProt P37231); assay: ATG_PPARg_TRANS: Attagene TRANS-FACTORIAL HepG2 Assay for human Peroxisome Proliferator-activated Receptor-gamma (PPARg) (AID 2283007)
In short: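 Human hepatoma HepG2, transient MRTU transfection, 24 h treatment. mRNA reporter signal by RT-PCR plus capillary electrophoresis, fluorescence detection; fitted for increase over DMSO negative control.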

[9] = target: Nuclear receptor subfamily 1 group I member 2 (Homo sapiens) (UniProt O75469); assay: ATG_PXR_TRANS: Attagene TRANS-FACTORIAL HepG2 Assay for human Pregnane X Receptor (PXR) (AID 2283008)
In short: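 Read-out is fluorescence of labelled reporter cDNA fragments separated by capillary electrophoresis after RT-PCR and HpaI digestion. Source: HepG2 cells carrying PXR-GAL4/UAS reporter constructs, treated 24 h; activity fitted upward relative to DMSO.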

[10] = target: Retinoic acid receptor RXR-alpha (Homo sapiens) (UniProt P19793); assay: ATG_RXRa_TRANS: Attagene TRANS-FACTORIAL HepG2 Assay for human Retinoid X Receptor alpha (RXRa) (AID 2283012)
In short: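 Cells (HepG2) carried transiently transfected GAL4-responsive reporter units. Following a 24 h chemical incubation, reporter mRNA induction was read via RT-PCR fragment analysis; DMSO served as negative control and baseline.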

[11] = target: human Retinoic Acid Receptor beta (RARb), RARB (gene 5915) (UniProt P10826); assay: ATG_RARb_TRANS: Attagene TRANS-FACTORIAL HepG2 Assay for human Retinoic Acid Receptor beta (AID 2283004)
In short: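 Induction of reporter mRNA from a chimeric RARb-Gal4 construct was measured by RT-PCR, FAM labelling, HpaI digestion and capillary electrophoresis. Measurements followed 24 h compound treatment of transiently transfected human HepG2 liver cells, with DMSO as baseline.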

Chain of human RAR-related Orphan Receptor beta (RORb), RORB (gene 6096) (Q92753 whole entry, looked up, the tested form may be a part): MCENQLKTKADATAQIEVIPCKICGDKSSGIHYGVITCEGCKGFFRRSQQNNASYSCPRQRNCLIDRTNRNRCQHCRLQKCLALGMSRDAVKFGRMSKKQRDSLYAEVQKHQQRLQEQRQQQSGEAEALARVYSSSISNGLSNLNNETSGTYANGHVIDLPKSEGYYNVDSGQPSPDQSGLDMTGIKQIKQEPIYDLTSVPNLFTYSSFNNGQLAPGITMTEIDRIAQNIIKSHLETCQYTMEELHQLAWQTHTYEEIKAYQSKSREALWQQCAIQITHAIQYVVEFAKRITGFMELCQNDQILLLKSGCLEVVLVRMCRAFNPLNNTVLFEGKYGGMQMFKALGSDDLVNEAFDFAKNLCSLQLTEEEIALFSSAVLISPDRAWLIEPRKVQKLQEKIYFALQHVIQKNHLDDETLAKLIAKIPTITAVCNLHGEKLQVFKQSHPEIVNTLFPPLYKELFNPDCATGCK
Chain of Retinoic acid receptor alpha (Homo sapiens) (P10276 whole entry, looked up, the tested form may be a part): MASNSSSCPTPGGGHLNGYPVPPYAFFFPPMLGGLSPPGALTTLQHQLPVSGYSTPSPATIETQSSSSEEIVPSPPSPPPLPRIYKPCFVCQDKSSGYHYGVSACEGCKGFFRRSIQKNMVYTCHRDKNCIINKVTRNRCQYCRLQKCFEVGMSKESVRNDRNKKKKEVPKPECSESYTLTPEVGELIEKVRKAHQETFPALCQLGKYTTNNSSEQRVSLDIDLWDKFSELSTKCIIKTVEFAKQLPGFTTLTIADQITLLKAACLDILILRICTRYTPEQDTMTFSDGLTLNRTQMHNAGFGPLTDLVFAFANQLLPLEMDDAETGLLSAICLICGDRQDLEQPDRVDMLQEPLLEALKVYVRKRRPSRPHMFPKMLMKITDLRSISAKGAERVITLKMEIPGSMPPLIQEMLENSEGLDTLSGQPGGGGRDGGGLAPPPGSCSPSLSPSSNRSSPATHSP
Chain of human Thyroid Receptor alpha (THRa1), THRA (gene 7067) (P10827 whole entry, looked up, the tested form may be a part): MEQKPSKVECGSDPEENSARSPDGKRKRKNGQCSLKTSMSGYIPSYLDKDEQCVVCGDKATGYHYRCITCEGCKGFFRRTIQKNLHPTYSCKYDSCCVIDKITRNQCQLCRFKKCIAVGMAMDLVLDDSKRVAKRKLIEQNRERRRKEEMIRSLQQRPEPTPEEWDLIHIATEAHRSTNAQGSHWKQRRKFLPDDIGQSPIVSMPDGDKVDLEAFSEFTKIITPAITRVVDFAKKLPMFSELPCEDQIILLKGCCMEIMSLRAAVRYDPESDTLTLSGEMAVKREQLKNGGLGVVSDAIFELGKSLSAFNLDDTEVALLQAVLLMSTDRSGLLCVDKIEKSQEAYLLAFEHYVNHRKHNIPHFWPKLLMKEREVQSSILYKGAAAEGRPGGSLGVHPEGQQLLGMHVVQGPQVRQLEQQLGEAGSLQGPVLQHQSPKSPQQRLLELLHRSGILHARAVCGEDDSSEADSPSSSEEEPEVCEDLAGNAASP
Chain of Retinoic acid receptor RXR-alpha (Homo sapiens) (P19793 whole entry, looked up, the tested form may be a part): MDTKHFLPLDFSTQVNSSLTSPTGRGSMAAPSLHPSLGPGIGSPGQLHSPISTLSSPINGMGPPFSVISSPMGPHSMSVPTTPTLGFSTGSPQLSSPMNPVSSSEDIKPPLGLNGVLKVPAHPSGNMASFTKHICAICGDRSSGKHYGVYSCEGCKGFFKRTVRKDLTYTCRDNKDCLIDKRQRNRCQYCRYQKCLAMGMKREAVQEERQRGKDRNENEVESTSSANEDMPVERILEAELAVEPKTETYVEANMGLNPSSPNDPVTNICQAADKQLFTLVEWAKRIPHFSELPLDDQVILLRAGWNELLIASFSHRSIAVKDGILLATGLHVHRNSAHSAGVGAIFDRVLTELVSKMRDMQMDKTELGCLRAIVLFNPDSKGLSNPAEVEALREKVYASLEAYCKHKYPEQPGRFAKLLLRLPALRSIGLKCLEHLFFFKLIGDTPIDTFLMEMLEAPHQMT
Chain of human Retinoic Acid Receptor gamma (RARg), RARG (gene 5916) (P13631 whole entry, looked up, the tested form may be a part): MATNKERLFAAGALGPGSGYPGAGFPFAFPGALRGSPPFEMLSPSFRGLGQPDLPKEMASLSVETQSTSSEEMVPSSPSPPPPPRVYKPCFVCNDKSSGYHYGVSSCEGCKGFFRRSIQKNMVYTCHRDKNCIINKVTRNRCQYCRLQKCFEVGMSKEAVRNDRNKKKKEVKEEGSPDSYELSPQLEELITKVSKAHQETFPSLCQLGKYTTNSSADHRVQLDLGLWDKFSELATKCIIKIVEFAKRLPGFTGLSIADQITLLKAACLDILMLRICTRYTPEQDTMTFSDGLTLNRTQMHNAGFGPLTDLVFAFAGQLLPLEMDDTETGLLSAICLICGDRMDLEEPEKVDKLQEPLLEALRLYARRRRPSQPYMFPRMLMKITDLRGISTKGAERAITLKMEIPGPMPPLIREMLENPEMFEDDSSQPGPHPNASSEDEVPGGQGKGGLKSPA
Chain of Nuclear receptor subfamily 1 group I member 2 (Homo sapiens) (O75469 whole entry, looked up, the tested form may be a part): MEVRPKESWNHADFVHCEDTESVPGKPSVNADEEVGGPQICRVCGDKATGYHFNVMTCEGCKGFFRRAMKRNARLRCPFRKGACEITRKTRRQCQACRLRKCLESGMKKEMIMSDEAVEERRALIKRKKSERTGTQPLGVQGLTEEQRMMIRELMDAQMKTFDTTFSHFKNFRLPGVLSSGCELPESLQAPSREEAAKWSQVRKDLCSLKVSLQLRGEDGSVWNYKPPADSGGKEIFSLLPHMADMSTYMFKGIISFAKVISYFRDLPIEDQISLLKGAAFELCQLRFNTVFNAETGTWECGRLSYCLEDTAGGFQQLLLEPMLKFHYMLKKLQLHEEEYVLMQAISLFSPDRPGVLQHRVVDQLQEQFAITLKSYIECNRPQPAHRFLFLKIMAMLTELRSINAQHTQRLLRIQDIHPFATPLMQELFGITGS
Chain of Peroxisome proliferator-activated receptor gamma (Homo sapiens) (P37231 whole entry, looked up): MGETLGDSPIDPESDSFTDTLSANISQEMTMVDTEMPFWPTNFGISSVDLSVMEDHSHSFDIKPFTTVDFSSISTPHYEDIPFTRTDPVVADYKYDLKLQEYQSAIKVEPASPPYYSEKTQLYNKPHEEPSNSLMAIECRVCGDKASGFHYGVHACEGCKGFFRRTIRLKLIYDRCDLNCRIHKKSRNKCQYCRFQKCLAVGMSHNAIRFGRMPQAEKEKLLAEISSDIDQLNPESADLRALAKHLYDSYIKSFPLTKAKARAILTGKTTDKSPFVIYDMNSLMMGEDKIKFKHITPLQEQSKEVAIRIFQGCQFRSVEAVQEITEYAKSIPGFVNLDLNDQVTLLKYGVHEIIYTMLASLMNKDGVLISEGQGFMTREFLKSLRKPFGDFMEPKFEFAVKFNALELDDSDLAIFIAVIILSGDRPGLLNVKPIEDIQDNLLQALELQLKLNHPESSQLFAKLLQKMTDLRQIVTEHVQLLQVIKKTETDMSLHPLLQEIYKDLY
Chain of human Peroxisome Proliferator-activated Receptor delta (PPARd), PPARD (gene 5467) (Q03181 whole entry, looked up, the tested form may be a part): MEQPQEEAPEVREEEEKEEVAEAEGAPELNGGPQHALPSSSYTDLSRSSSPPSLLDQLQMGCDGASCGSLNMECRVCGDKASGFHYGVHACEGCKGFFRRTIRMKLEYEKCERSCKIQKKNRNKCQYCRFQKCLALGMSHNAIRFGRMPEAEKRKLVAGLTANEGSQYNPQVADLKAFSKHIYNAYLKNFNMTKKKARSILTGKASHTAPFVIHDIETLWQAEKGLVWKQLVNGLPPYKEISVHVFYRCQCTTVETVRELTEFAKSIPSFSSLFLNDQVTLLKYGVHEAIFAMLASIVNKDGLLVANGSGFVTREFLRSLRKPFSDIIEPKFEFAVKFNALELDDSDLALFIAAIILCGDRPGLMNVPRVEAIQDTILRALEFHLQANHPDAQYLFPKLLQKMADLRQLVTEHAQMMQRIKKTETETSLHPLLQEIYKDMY
Chain of human Retinoid X Receptor beta (RXRb), RXRB (gene 6257) (P28702 whole entry, looked up): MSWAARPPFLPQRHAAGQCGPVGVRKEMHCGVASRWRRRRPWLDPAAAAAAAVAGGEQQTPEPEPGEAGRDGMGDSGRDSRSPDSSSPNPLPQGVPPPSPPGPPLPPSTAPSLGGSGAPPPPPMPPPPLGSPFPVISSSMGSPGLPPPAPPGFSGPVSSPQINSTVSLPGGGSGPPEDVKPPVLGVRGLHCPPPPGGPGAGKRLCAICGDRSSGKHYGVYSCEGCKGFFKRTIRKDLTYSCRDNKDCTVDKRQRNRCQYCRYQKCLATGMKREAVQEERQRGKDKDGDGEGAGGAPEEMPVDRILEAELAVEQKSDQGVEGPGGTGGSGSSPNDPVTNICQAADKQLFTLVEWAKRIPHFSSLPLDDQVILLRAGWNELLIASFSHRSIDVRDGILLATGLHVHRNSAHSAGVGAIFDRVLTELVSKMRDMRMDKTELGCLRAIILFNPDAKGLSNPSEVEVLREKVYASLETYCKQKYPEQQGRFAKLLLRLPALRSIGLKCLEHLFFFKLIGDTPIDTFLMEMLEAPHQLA
Chain of human RAR-related Orphan Receptor gamma (RORg), RORC (gene 6097) (P51449 whole entry, looked up, the tested form may be a part): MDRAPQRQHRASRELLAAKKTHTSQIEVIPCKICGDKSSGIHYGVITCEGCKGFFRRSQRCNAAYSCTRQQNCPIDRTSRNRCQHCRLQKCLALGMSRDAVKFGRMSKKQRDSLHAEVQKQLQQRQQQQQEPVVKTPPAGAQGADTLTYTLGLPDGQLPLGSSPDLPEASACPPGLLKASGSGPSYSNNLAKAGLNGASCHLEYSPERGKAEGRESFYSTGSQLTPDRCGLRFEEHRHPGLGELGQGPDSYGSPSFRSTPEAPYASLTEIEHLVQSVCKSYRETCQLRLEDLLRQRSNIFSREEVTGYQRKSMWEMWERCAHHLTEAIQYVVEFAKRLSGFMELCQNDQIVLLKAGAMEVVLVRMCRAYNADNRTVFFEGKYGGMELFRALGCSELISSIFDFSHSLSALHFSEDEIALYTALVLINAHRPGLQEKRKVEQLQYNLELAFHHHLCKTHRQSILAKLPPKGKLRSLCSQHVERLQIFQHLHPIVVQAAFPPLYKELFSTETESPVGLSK

O=S(=O)(O)c1cc(S(=O)(=O)O)c2ccc3c(S(=O)(=O)O)cc(S(=O)(=O)O)c4ccc1c2c43 was tested, and the outcome [1] was “inactive”, the outcome [2] was “inactive” and the outcome [3] was “inactive”. For the same compound, the outcome [4] was “inactive”, the outcome [5] was “inactive” and the outcome [6] was “inactive”. The outcome [7] was “inactive”.

CC(=O)OC(C)C was tested, and the outcome [1] was “inactive”, the outcome [2] was “inactive” and the outcome [8] was “inactive”. The outcome [9] was “inactive”, the outcome [3] was “inactive” and the outcome [5] was “inactive”. The outcome [10] was “inactive”.

CCOC(=O)CC was tested, and the outcome [1] was “inactive”, the outcome [8] was “inactive” and the outcome [9] was “inactive”. For the same compound, the outcome [10] was “inactive” and the outcome [7] was “inactive”.

For CCN(Cc1cccc(S(=O)(=O)O)c1)c1ccc(C(=C2C=CC(=[N+](CC)Cc3cccc(S(=O)(=O)[O-])c3)C=C2)c2ccccc2)cc1, the outcome [1] was “inactive”, the AC50 [8] was 31.1 µM (active) and the outcome [9] was “inactive”. The outcome [4] was “inactive”, the outcome [10] was “inactive” and the outcome [6] was “inactive”. The outcome [7] was “inactive”.

In the case of CC(C)(C)C(=O)CCc1ccc(Cl)cc1, the outcome [1] is reported as “inactive”, the outcome [8] is reported as “inactive” and the outcome [9] is reported as “inactive”. For the same compound, the outcome [3] was “inactive”, the outcome [5] was “inactive” and the outcome [10] was “inactive”. For the same compound, the outcome [6] was “inactive” and the outcome [7] was “inactive”.

With C=COCCCC the outcome [1] was “inactive”, the outcome [2] was “inactive” and the outcome [5] was “inactive”. The outcome [7] was “inactive”.

For O=C1Nc2ccccc2C1(c1ccc(O)cc1)c1ccc(O)cc1, the outcome [1] was “inactive”, the outcome [8] was “inactive” and the outcome [9] was “inactive”. The outcome [10] was “inactive” and the outcome [6] was “inactive”.

O=C(Oc1ccccc1)c1ccc2ccccc2c1O was tested, and the outcome [1] was “inactive”, the AC50 [8] was 15.9 µM (active) and the AC50 [9] was 16.9 µM (active).

In the case of C=C[C@](C)(O)CC[C@@H]1[C@@]2(C)CCCC(C)(C)[C@@H]2CC[C@@]1(C)O, the outcome [1] is reported as “inactive”, the outcome [8] is reported as “inactive” and the AC50 [9] is reported as 0.331 µM (active). For the same compound, the outcome [10] was “inactive”.

O=CC1CC1 was tested, and the outcome [1] was “inactive”, the outcome [2] was “inactive” and the outcome [3] was “inactive”. The outcome [5] was “inactive” and the outcome [7] was “inactive”.

For CCCCCCC(O)CO (stereo not drawn), the outcome [1] was “inactive”, the outcome [8] was “inactive” and the outcome [3] was “inactive”. The outcome [5] was “inactive” and the outcome [10] was “inactive”.

With C=C1C2CCC(C2)C1(C)C (stereo not drawn) the outcome [1] was “inactive”, the outcome [2] was “inactive” and the AC50 [9] was 18.9 µM (active). For the same compound, the outcome [3] was “inactive”, the outcome [4] was “inactive” and the outcome [7] was “inactive”.

For O=S(=O)(Oc1ccc(Cl)cc1Cl)c1ccccc1, the outcome [1] was “inactive”, the AC50 [8] was 29.5 µM (active) and the AC50 [9] was 2.19 µM (active). For the same compound, the outcome [10] was “inactive”, the outcome [6] was “inactive” and the outcome [7] was “inactive”.

For O=C(C(Cl)Cl)N1CCOC12CCCCC2, the outcome [1] was “inactive”, the outcome [8] was “inactive” and the outcome [9] was “inactive”. For the same compound, the outcome [3] was “inactive” and the outcome [10] was “inactive”.

For O=C(c1ccccc1)C1CCC1, the outcome [1] was “inactive”, the outcome [8] was “inactive” and the outcome [9] was “inactive”. For the same compound, the outcome [4] was “inactive”, the outcome [10] was “inactive” and the outcome [6] was “inactive”.

For COC=O, the outcome [1] was “inactive”, the outcome [11] was “inactive” and the outcome [9] was “inactive”. For the same compound, the outcome [10] was “inactive” and the outcome [6] was “inactive”.

With CCOC(F)(F)C(F)(F)C(F)(F)C(F)(F)F the outcome [1] was “inactive”, the outcome [8] was “inactive” and the outcome [9] was “inactive”. For the same compound, the outcome [10] was “inactive”.

For O=c1cc[nH]c(=S)[nH]1, the outcome [1] was “inactive”, the outcome [2] was “inactive” and the outcome [8] was “inactive”. The outcome [9] was “inactive”, the outcome [3] was “inactive” and the outcome [7] was “inactive”.
